Data reported in PubChem BioAssay AID1985 (Southern Research Specialized Biocontainment Screening …, 2009).
Screen size: about 2,300 compounds; about 1,000 (43%) were called active. No rule for the calls is given here. So high a share suggests a set chosen from earlier hits. The list shows a part of the results. Measured potencies and affinities stand elsewhere.

Test: modified counter assay using GFP fluorescence, PhoP regulon inhibitor project, dose response (AID 1985)
Conditions: S. Typhi, 4 h; series mostly up to 150 µM

| SMILES | outcome |
| --- | --- |
| COC(=O)c1ccc(CSc2nc3ccccc3c(=O)n2-c2ccc(OC)c(OC)c2)o1 | inactive |
| Cc1c(/C=N/NC(=O)c2ccc3c(c2)OCO3)cnn1C | inactive |
| COc1ccc(C(=O)O/N=C2\C(=O)N(C)c3ccccc32)cc1 | inactive |
| O=C(Nc1ccc(N2CCOCC2)cc1)C1CCN(S(=O)(=O)c2ccccc2F)CC1 | inactive |
| CCc1cccc2c(C=C(C#N)C#N)cn(CC(=O)N3CCCCCC3)c12 | inactive |
| CCOC(=O)c1ccc(S(=O)(=O)N2CCN(CCC#N)CC2)cc1 | inactive |
| CC(=O)NCc1ccc(C(=O)CCl)cc1 | inactive |
| CN(C)[C@@H]1C(=O)C(C(N)=O)=C(O)[C@@]2(O)C(=O)C3=C(O)c4c(O)cccc4[C@@](C)(O)C3[C@H](O)C12 (stereo partly drawn) | inactive |
| O=C1c2c(O)ccc(O)c2C(=O)c2c(NCCNCCO)ccc(NCCNCCO)c21 | inactive |
| C[C@@H](NC(=O)/C(C#N)=C/c1ccc(O)c(O)c1)c1ccccc1 | inactive |
| Cc1nc2cc(C(=O)N3CCC4(CC3)OCCO4)ccc2n1-c1cccc(F)c1 | inactive |
| COC(=O)C1=C(C)N(Cc2ccco2)C(=O)N[C@H]1c1ccc(Br)cc1 | inactive |
| COC(=O)C1=C(C)N(CC2CC2)C(=O)N[C@H]1c1ccc(Br)cc1 | inactive |
| COc1ccc2c(C(=O)CN(C)C3CCCCC3)c[nH]c2c1 | inactive |
| COc1ccc(CC(=O)N(Cc2cc3cc(OC)ccc3[nH]c2=O)C(C)C)cc1 | inactive |
| COC(=O)NNS(=O)(=O)c1ccc(C)cc1 | inactive |
| Cc1cc([N+](=O)[O-])nn1CC(=O)Nc1cccc2nonc12 | inactive |
| N#CCC(=O)N/N=C/c1ccccc1Cl | inactive |
| Cc1[nH]nc2c1C1(CCC3(CC1)OCCO3)C(C#N)=C(N)O2 | inactive |
| NC(=O)COc1c(-c2ccco2)oc2ccccc2c1=O | inactive |
| COc1ccc(-c2noc(CCC(=O)Nc3cccc(C)c3)n2)cc1 | inactive |
| COC(=O)c1ccc(NC(=S)NNC(=O)c2ccccc2)cc1 | inactive |
| COc1ccc(-c2nc3ccc(C(=O)NCC(OC)OC)cc3nc2-c2ccc(OC)cc2)cc1 | inactive |

| SMILES | outcome |
| --- | --- |
| O=C(NNC(=O)c1cccs1)c1ccc2ccccc2c1 | inactive |
| CCOC(=O)c1cccc(NC(=O)c2cccs2)c1 | inactive |
| CCCOc1ccc(C2C(C(=O)c3ccc(C)o3)=C(O)C(=O)N2CCCn2ccnc2)cc1 (stereo not drawn) | inactive |
| Clc1ccc(-c2cc(C3CCNCC3)[nH]n2)c(Cl)c1 | inactive |
| C=CCn1c(C)c(C(C)=O)c(SC)nc1=S | inactive |
| COc1ccc(CNC(=O)C(c2cccs2)N(C(=O)c2csnn2)C2CC2)cc1 (stereo not drawn) | inactive |
| COCCN1C(=O)C(=O)/C(=C(/O)c2cccc(OC)c2)C1c1ccncc1 (stereo not drawn) | inactive |
| CCC1(CC)C(=O)NC(=O)NC1=Nc1cccc(OC)c1 | inactive |
| CCC(=O)c1ccc(OCC(O)CNCCc2ccc(Cl)cc2)cc1 (stereo not drawn) | inactive |
| Cn1c(=O)cc(SCC(=O)N2CCN(C3CCCCC3)CC2)c2ccccc21 | inactive |
| Cn1c(C(O)c2ccccc2F)nc(Cl)c1Cl (stereo not drawn) | inactive |
| CSc1ccccc1NC(=O)CN1CCCCC1C (stereo not drawn) | inactive |
| CNS(=O)(=O)c1cccc(C(=O)OCc2cc(=O)oc3c(C)c(O)ccc23)c1 | inactive |
| O=C(N/N=C/c1ccc(F)c(F)c1)c1cc2c(s1)-c1ccccc1CC2 | inactive |
| CC(C)(C)Nc1nc(-c2ccccn2)nc2ccccc12 | inactive |
| CC(C)(C)NC(=O)/C=C/c1ccc(C(F)(F)F)cc1 | inactive |
| COCCN1CC(=O)N2C(c3cccc(OC)c3)c3[nH]c4ccccc4c3C[C@H]2C1=O (stereo partly drawn) | inactive |
| Cc1ccc2c(c1)C1CN(C)CCC1N2C(=O)COc1ccccc1F (stereo not drawn) | inactive |
| CCOC(=O)c1cc(-c2ccc(F)cc2)n(CCC(=O)NC2CCN(Cc3ccccc3)CC2)c1C | inactive |
| c1ccc(CN2CCC(Nc3nc(-c4ccccc4)nc4ccccc34)CC2)cc1 | inactive |
| c1ccc(CN2CCC(N3CCN(Cc4ccc5c(c4)OCO5)CC3)CC2)cc1 | inactive |
| c1ccc(CN2CCC(Nc3nc(-c4cccs4)nc4ccccc34)CC2)cc1 | inactive |
| Cc1ccccc1C(=O)c1cccn1CC(=O)NCCC1=CCCCC1 | inactive |

| SMILES | outcome |
| --- | --- |
| Cc1cc2ccccc2c(=O)n1CC(=O)NCCC1=CCCCC1 | inactive |
| Clc1ccc(OCc2nc(-c3ccc(Br)o3)no2)cc1 | inactive |
| CN1CCN(c2ccccc2NC(=O)c2cc3c(s2)-c2ccccc2OC3)CC1 | inactive |
| NCC/C=C1/c2ccccc2CSc2ccccc21 | inactive |
| c1ccc2c(Nc3nnc(-c4ccncc4)s3)cccc2c1 | inactive |
| O=C(Nc1ccc(N2CCOCC2)cc1)c1ccc(S(=O)(=O)NCc2ccco2)cc1 | inactive |
| CCc1cccc(NC(=O)CSC2=NS(=O)(=O)c3ccccc32)c1 | inactive |
| O=C(CNC(=O)Cn1ccc2ccccc2c1=O)NCCCN1CCCCCC1 | inactive |
| O=C1CCCN1CCC1CCN(C2CC(=O)N(c3ccc(Cl)cc3)C2=O)CC1 (stereo not drawn) | inactive |
| CC(NCC(O)COCCC12CC3CC(CC(C3)C1)C2)c1ccccc1 (stereo not drawn) | inactive |
| CS(=O)(=O)c1cnc2c(-c3ccsc3)cnn2c1N | inactive |
| O=C(CCSCc1ccccc1F)NCc1cccs1 | inactive |
| CC(OC(=O)Cc1coc2cc3c(cc12)CCC3)C(=O)NCc1ccc2c(c1)OCO2 (stereo not drawn) | inactive |
| COc1cc2[nH]c(=S)n(CC3CCCO3)c(=O)c2cc1OC (stereo not drawn) | inactive |
| Cc1ccc(NC2OC(CO)C(O)C(O)C2O)cc1 (stereo not drawn) | inactive |
| Cc1cn([C@H]2C[C@H](N=[N+]=[N-])[C@@H](CO)O2)c(=O)[nH]c1=O | inactive |
| O=C(COC(=O)CNC(=O)c1ccccc1)Nc1ccc(F)c([N+](=O)[O-])c1 | inactive |
| Cc1[nH]nc2c1C(c1ccc(-c3ccccc3C#N)o1)C(C#N)=C(N)O2 (stereo not drawn) | inactive |
| O=C(NCc1cccs1)C(=O)NCC(c1ccco1)N1CCN(c2ccc(F)cc2)CC1 (stereo not drawn) | inactive |
| CCCN(CCC)CC(=O)Nc1cccc2c1OCO2 | inactive |
| O=C(NC(=S)Nc1c(F)cc(F)cc1Br)c1ccc2c(c1)OCCO2 | inactive |
| O=C(/C=C/c1ccccc1)NNC(=O)c1ccco1 | inactive |
| O=C(/C=C/c1ccco1)NC(=S)Nc1cccc(-c2nc3ccccc3o2)c1 | inactive |

| SMILES | outcome |
| --- | --- |
| CC(=O)c1cccc(NC(=S)NNC(=O)c2ccco2)c1 | inactive |
| c1csc(-n2nc3ccccc3n2)c1 | inactive |
| CC1Cc2ccccc2N1C(=O)CN1C(=O)C(=O)N(Cc2ccccc2)C1=O (stereo not drawn) | inactive |
| CC(C)(C)SCCNC(=O)c1ccccc1 | inactive |
| CCOc1ccc(-c2c[n+]3c(n2-c2ccccc2)CCCCC3)cc1 | inactive |
| COCCCNc1c2c(nc3nnnn13)CCCC2 | inactive |
| CC(C)(C)c1ccc(OCCNC(=S)Nc2ccccc2)cc1 | inactive |
| C#CCOC(=O)c1ccccc1C(=O)OCC#C | inactive |
| O=C(NCCCNc1ccnc2cc(Cl)ccc12)c1ccccc1F | inactive |
| C=CCNc1nc(-c2ccccc2)nc(-n2ccnc2)n1 | inactive |
| O=C(CSc1nc2ccccc2o1)c1cc2ccccc2oc1=O | inactive |
| CC(Sc1nc2ccccc2o1)C(=O)O (stereo not drawn) | inactive |
| CN(CCO)CC(O)Cn1cnc2c1c(=O)n(C)c(=O)n2C (stereo not drawn) (tested in a mixture with another compound) | inactive |
| Cc1ccc(N2CC(C(=O)OCc3ccccc3F)CC2=O)cc1 (stereo not drawn) | inactive |
| Cc1cc2oc(=O)cc(CN3CCN(C/C=C/c4ccccc4)CC3)c2cc1O | inactive |
| O=C(O)/C=C/c1cn(-c2ccccc2)nc1-c1cc2ccccc2oc1=O | inactive |
| Oc1c(Br)cc(Br)cc1Oc1ccc(Br)cc1Br | inactive |
| Cc1cccc(N/N=C/c2ccc(O)c(O)c2O)c1 | inactive |
| Oc1c(Br)cc(Br)cc1C=Nc1cccc2ncccc12 | inactive |
| Cc1cc(C)nc(NS(=O)(=O)c2ccc(N3C(=O)C4CC=C(Cl)CC4C3=O)cc2)n1 (stereo not drawn) | inactive |
| Cc1cc(C)cc(NC(=O)C(Sc2nnc(C)c(=O)[nH]2)c2ccccc2)c1 (stereo not drawn) | inactive |
| Cc1c(C)n(C)c2ccc(C(=O)NCc3cccs3)cc12 | inactive |
| Cc1cccc2cc(C(c3nnnn3Cc3ccccc3)N3CCN(C)CC3)c(=O)[nH]c12 (stereo not drawn) | inactive |

| SMILES | outcome |
| --- | --- |
| CCCCc1ccc2[nH]cc(CCN)c2c1 | inactive |
| CCN(CC)C(=O)CNC(=O)Cc1ccc(Cl)cc1 | inactive |
| S=C1SCN(Cc2cccnc2)CN1Cc1cccnc1 | inactive |
| Cc1nc2nc(COc3ccccc3)nn2c(C)c1Cl | inactive |
| Cc1cc2oc(C(=O)NCc3ccncc3)c(C)c2cc1C | inactive |
| O=C(Nc1ccc(Nc2ccncc2)cc1)c1ccc([N+](=O)[O-])cc1 | inactive |
| O=C(Nc1ccc(N2CCOCC2)c(Cl)c1)c1ccccc1F | inactive |
| CC(=O)Nc1cccc(NS(=O)(=O)Cc2ccc(Cl)cc2)c1 | inactive |
| COc1ccc2c(c1)CC1(CN2C)C(=O)NC(=O)N(CCc2ccccc2)C1=O (stereo not drawn) | inactive |
| Cc1ccc(C(=O)O)cc1N=Cc1cc(Br)cc(Br)c1O | inactive |
| Nc1ccc(S(=O)(=O)c2ccc(N)cc2)cc1 | inactive |
| Nc1nonc1-n1nnc(C(=O)N/N=C/c2ccccc2O)c1CN1CCCC1 | inactive |
| O=C(N/N=C/c1cccnc1)c1cccc(Cl)c1 | inactive |
| Nc1cc(=O)[nH]c(=S)n1-c1cccc(C(F)(F)F)c1 | inactive |
| O=C1c2[nH]nc(-c3ccccc3O)c2C(c2ccc(F)cc2)N1CC1CCCO1 (stereo not drawn) | inactive |
| C=CCNC(=O)NC(=O)COC(=O)/C(C#N)=C/c1ccc(OC)cc1 | inactive |
| N#CCCn1ncc2ccccc21 | inactive |
| Cc1c(C)c2ccc(OC(C)C(=O)N[C@@H](Cc3c[nH]c4ccccc34)C(=O)O)c(C)c2oc1=O (stereo partly drawn) | inactive |
| COc1ccc(/C=N/NC(=O)c2cccnc2)cc1 | inactive |
| CCN(CC)Cc1c(C(=O)N/N=C/c2cccc3ccccc23)nnn1-c1nonc1N | inactive |
| Cc1ccc(N=Cc2cc(Br)cc(Cl)c2O)cc1 | inactive |
